36 compounds from PubChem BioAssay can be followed below.

A number with no mark means an inactive call. Activity calls are given as the source filed them. Unless noted, no rule for the calls is given here.

One assay can be described thus: Pseudomonas biofilm growth suppression – PAO1 strain, BacTiter-Glo luminescence, LB-PBS, primary screen (AID 1144). Particulars: P. aeruginosa PAO1 biofilm, 12 h, higher = more signal.
With `CC(CCN1CCc2nc(-c3ccccc3)c(-c3ccccc3)cc2C1)=NO[C@H](C)c1cn([C@H](CO)Cc2ccccc2)nn1`, the z-score is -0.413.

Turning to `C#CCCCON=C1C[C@@H](O)[C@@H](O)[C@@H]2[C@@H]3C(=O)N(C[C@@H]4CCCO4)C(=O)[C@@H]3CC[C@@H]12`, the z-score was -0.164.

For `CCOC(=O)[C@H](CC(C)C)NC(=O)CCC1CC(OC(=O)NCc2ccc3c(c2)OCO3)CC2(CCCC(COC(=O)NCCOC)O2)O1` (stereo partly drawn), the z-score was 0.211.

Consider `COc1ccc(OC[C@@H](CO)OC)cc1`, for which the z-score is 0.86.

Regarding `COC(=O)[C@@H]1CC[C@H](C)[C@@H](c2ccc(C)cc2)N1C(=O)c1ccc(C=NOC[C@@H](O)[C@H]2O[C@@H]3OC(C)(C)O[C@@H]3[C@H]2O)cc1`, the z-score was -0.0399.

As to `CC(=O)OC[C@H]1O[C@H](CC=NO[C@@H](C)c2cn([C@H](CO)Cc3ccccc3)nn2)C=C[C@@H]1OC(C)=O`, the z-score was -0.902.

For `COC(=O)[C@H](C)NC(=O)CCC1CC(OC(=O)NCc2ccc3c(c2)OCO3)CC2(CCCC(COC(=O)NCCC(C)C)O2)O1` (stereo partly drawn), the z-score is -0.174.

A short description of a further assay: basal CRE-LacZ reporter activity in PC12 – cell-based, unstimulated, primary screen (AID 1145). Particulars: no forskolin, luminescence, 4.5 h, higher = more signal, called active from +8 up or from −8 down.
As for `CCOC(=O)CCN1C(=O)[C@H]2[C@H]3[C@H](O)[C@H](O)CC(=NOCC=C(C)CCC=C(C)C)[C@H]3CC[C@H]2C1=O`, the z-score was 0.153.

Regarding `CCOC(=O)[C@H](Cc1ccccc1)NC(=O)CCC1CC(OC(=O)NCc2cccc3ccccc23)CC2(CCCC(COC(=O)NCCOc3ccccc3)O2)O1` (stereo partly drawn), the z-score was -0.523.

Consider `CCOC(=O)[C@H](CC(C)C)NC(=O)CCC1CC(OC(=O)NCCc2ccc(F)cc2)CC2(CCCC(COC(=O)NCCCN3CCCC3=O)O2)O1` (stereo partly drawn), for which the z-score was 0.109.

As to `CC(=O)OC[C@H]1O[C@H](CC=NOC(C)CN2CCCCc3nc(C)c(C)cc32)C=C[C@@H]1OC(C)=O` (stereo partly drawn), the z-score is -0.157.

Consider `C#CCCCON=C1[C@H]2CCn3c(=O)n([C@@H](CC)c4ccccc4)c(=O)n3[C@H]2[C@H](O)[C@@H]2O[C@H]12`, for which the z-score was 1.15.

As for `CO[C@H]1C[C@@H]2C[C@H](O)CC(CC(=O)O[C@@H](C=CCC(C)C)C[C@@H]3CC[C@H](C)[C@@H](C1)O3)O2`, the z-score was 2.64.

`C=CC[C@@H]1C=C[C@H](ON=C[C@@H](NS(=O)(=O)c2ccc(C)cc2)[C@H](C)C=CCC(=O)OC)[C@@H](CO)O1`: the z-score is 0.848.

On to `CO[C@H]1COC(=O)CCC[C@H](C)[C@@H](OC)COC(=O)CC=C[C@@H]1C`, for which the z-score was -0.394.

In the case of `O=C(NN=C1C[C@@H](O)[C@@H](O)[C@@H]2[C@@H]3C(=O)N(Cc4ccccc4)C(=O)[C@@H]3CC[C@H]12)OCc1ccccc1`, the z-score was 0.0628.

In the case of `CCOC(=O)[C@H](CC(C)C)NC(=O)CCC1CC(OC(=O)NCCc2ccc(F)cc2)CC2(CCCC(COC(=O)NCc3cccc4ccccc34)O2)O1` (stereo partly drawn), the z-score is -0.889.

Take `CCN1C(=O)[C@H]2[C@H]3[C@H](O)[C@H](O)CC(=NOCC(C)C)[C@H]3CC[C@H]2C1=O`: the z-score is -0.202.

For the compound `COC(OC)[C@@H](C)[C@H](OC)[C@@H](C)[C@H](OC)c1ccccc1`, the z-score was 1.46.

Consider `COC(=O)[C@H](C)NC(=O)CCC1CC(OC(=O)NCc2ccc3c(c2)OCO3)CC2(CCCC(COC(=O)NCc3ccccc3)O2)O1` (stereo partly drawn), for which the z-score was -0.345.

For `CO[C@@H](C1CCCCC1)[C@@H](C)[C@H](OCc1cccc(Br)c1)[C@@H](C)CO`, the z-score was 2.93.

For `CC(C)CON=C1[C@H]2CCn3c(=O)n(C)c(=O)n3[C@H]2[C@H](O)[C@@H]2O[C@H]12`, the z-score is 0.252.

With `C[C@]12CCC3c4ccc(OCC5CO5)cc4CCC3C1CC[C@@H]2O` (stereo partly drawn), the z-score is 2.75.

Take `CO[C@@H]1C=CCC(=O)N[C@@H](C)C(=O)OC[C@@H](OC)[C@H](C)C=CCC(=O)OC[C@H]1C`: the z-score is 0.876.

Turning to `OC[C@H]1O[C@H](C#Cc2ccccc2)C=C[C@@H]1O`, the z-score was -1.07.

On to `CC(C)[C@@H](OCc1ccccc1)[C@H](C)C=NO[C@H](C)c1cn([C@@H]2COC[C@H]2O)nn1`, for which the z-score is 0.927.

As for `CN1CCc2nc(-c3ccccc3)c(-c3ccccc3)cc2C1`, the z-score was 1.65.

In the case of `O=C1[C@H]2[C@H]3[C@H](O)[C@H](O)CC(=NOC[C@@H](O)COCc4ccco4)[C@@H]3CC[C@H]2C(=O)N1Cc1ccc2c(c1)OCO2`, the z-score is -0.0199.

Regarding `CCOC(=O)[C@H](CC(C)C)NC(=O)CCC1CC(OC(=O)NCc2ccc3c(c2)OCO3)CC2(CCCC(COC(=O)NCCc3ccccc3OC)O2)O1` (stereo partly drawn), the z-score is -0.0755.

For the compound `C[C@@H]1CC[C@H]2C(=O)OC(CN3C(=O)c4ccccc4C3=O)CN2[C@H]1c1ccc(Br)cc1` (stereo partly drawn), the z-score is 1.19.

In the case of `O=C1C=C[C@@H](O)[C@@H]2[C@@H]3C(=O)N(Cc4ccc5c(c4)OCO5)C(=O)[C@@H]3CC[C@@H]12`, the z-score is -0.567.

In the case of `COC(=O)[C@H](C)NC(=O)CCC1CC(OC(=O)NCc2cccc3ccccc23)CC2(CCCC(COC(=O)NCCCN3CCCC3=O)O2)O1` (stereo partly drawn), the z-score was -0.438.

`CO[C@@H]1COC(=O)[C@H](COCc2ccccc2)NC(=O)CC=C[C@@H](C)[C@H](OC)COC(=O)[C@@H](C)NC(=O)CC=C[C@H]1C`: the z-score is 0.337.

Turning to `CON=C(C)CCN1CCCCc2nc(C)c(C)cc21`, the z-score was 0.397.

Take `C#CCCCON=C1[C@H]2CCn3c(=O)n(Cc4cc5c(cc4Cl)OCO5)c(=O)n3[C@H]2[C@H](O)[C@@H]2O[C@H]12`: the z-score is -0.207.

In the case of `C[C@H]1CC[C@H]2C(=O)N[C@H](Cc3ccccc3)C(=O)N2[C@@H]1c1ccccc1`, the z-score was -0.072.

On to `CC(CCN1CCc2nc(-c3ccccc3)c(-c3ccccc3)cc2C1)=NO[C@H](C)c1cn([C@H](CO)Cc2ccccc2)nn1`, for which the z-score is 0.987.

As to `C#CCCCON=C1C[C@@H](O)[C@@H](O)[C@@H]2[C@@H]3C(=O)N(C[C@@H]4CCCO4)C(=O)[C@@H]3CC[C@@H]12`, the z-score was 0.0687.

In the case of `CCOC(=O)[C@H](CC(C)C)NC(=O)CCC1CC(OC(=O)NCc2ccc3c(c2)OCO3)CC2(CCCC(COC(=O)NCCOC)O2)O1` (stereo partly drawn), the z-score is 0.56.

`COc1ccc(OC[C@@H](CO)OC)cc1`: the z-score was 0.562.

`COC(=O)[C@@H]1CC[C@H](C)[C@@H](c2ccc(C)cc2)N1C(=O)c1ccc(C=NOC[C@@H](O)[C@H]2O[C@@H]3OC(C)(C)O[C@@H]3[C@H]2O)cc1`: the z-score was 9.08 (active).

As for `CC(=O)OC[C@H]1O[C@H](CC=NO[C@@H](C)c2cn([C@H](CO)Cc3ccccc3)nn2)C=C[C@@H]1OC(C)=O`, the z-score is 1.67.

As for `COC(=O)[C@H](C)NC(=O)CCC1CC(OC(=O)NCc2ccc3c(c2)OCO3)CC2(CCCC(COC(=O)NCCC(C)C)O2)O1` (stereo partly drawn), the z-score was -0.706.
